High-throughput results: PubChem, Sanford-Burnham Center for Chemical Genomics
Rows were chosen to be rich in hits. Some 6.3% of all compounds tested hit in one or more screens of this group.
MPTP block: mitochondrial permeability transition pore inhibitors, primary screen, biochemical, isolated mouse mitochondria, absorbance; Ca2+ swelling absorbance, 30 min; inhibition, % at 10 µM; 360,000 compounds, 1.4% hits;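 active = inhibition of 50% or more, scaled per plate between neutral and stimulator controls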;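 note: 0% = DMSO wells given calcium and 100% = 1 mM EGTA wells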
tim10-1 inh: growth inhibitors of tim10-1 mutant yeast, primary screen, luminescence, uHTS | S. cerevisiae tim10-1 ts strain growth, BacTiter-Glo, 24 h | inhibition, % at 20 µM | 330,000 compounds, 2.2% hits | AID 463190, 2010;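 active = inhibition of at least 40%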;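 note: mutant grown at 25 °C; 0% = DMSO wells with yeast and 100% = wells holding no yeast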
tim23-1 inh: growth inhibitors of tim23-1 mutant yeast, primary screen, luminescence, uHTS | S. cerevisiae tim23-1 growth, BacTiter-Glo luminescence, 24 h | inhibition, % at 20 µM | 330,000 compounds, 1.3% hits | AID 463212, 2010;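 active = growth inhibition of the mutant yeast at or above 50%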;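 note: temperature-sensitive mutant grown at 25 °C; plate controls were DMSO-treated mutant yeast for no effect and medium wells lacking yeast for full effect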
Mdm2 MdmX PPI: inhibitors of human Mdm2-MdmX association, primary screen, cell-based, luminescence, split luciferase, SaOS-2, uHTS; Protein Mdm4 (Homo sapiens) + E3 ubiquitin-protein ligase Mdm2 (Homo sapiens), …; SaOS-2 split-luciferase Mdm2/MdmX complementation; inhibition, % at 8 µM; 330,000 compounds, 3% hits; AID 485346, 2010;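 active = inhibition of at least 50% at 8 µM in the primary screen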
Target sequence (O15151 whole entry, looked up): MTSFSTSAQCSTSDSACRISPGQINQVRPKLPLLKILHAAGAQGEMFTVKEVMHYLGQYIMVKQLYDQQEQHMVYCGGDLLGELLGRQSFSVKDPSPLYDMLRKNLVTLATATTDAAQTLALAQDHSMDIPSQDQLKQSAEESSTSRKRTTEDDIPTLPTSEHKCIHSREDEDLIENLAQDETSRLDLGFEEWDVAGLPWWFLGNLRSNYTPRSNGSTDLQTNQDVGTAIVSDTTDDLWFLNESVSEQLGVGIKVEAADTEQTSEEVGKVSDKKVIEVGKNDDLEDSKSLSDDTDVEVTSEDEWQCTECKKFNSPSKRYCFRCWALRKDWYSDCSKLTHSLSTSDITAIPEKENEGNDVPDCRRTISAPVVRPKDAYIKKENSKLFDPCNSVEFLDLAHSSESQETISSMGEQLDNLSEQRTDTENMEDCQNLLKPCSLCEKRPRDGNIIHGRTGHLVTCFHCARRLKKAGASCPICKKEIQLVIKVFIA
Target sequence (Q00987 whole entry, looked up): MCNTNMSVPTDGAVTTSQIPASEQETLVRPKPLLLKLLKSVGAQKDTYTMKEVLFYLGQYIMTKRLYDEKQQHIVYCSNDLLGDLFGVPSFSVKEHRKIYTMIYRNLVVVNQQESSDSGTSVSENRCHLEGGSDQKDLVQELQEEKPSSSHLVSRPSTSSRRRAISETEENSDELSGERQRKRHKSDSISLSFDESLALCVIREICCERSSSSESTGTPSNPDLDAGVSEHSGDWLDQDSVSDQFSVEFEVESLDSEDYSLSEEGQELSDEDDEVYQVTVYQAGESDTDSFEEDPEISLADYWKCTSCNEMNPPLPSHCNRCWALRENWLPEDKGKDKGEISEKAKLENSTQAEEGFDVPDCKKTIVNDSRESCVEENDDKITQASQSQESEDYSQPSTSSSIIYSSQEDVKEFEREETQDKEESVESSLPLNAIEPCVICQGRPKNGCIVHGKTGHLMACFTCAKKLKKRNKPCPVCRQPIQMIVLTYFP
TIM10 inh: growth inhibitors of isogenic TIM10 control yeast, primary screen, counter-screen for tim10-1 yeast inhibitor project, luminescence, uHTS; inhibition, % at 10 µM; S. cerevisiae TIM10 strain growth, BacTiter-Glo luminescence, 24 h; 330,000 compounds, 1.4% hits;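 active = inhibition of 40% or more at the single tested concentration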;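 note: wild-type TIM10 isogenic control strain grown at permissive 25 °C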
tim10-1 confirm: growth inhibitors of tim10-1 mutant yeast, confirmation, single concentration, luminescence, S. cerevisiae. shares compounds with tim10-1 inh. S. cerevisiae tim10-1 ts strain growth, BacTiter-Glo, 24 h. inhibition, % at 20 µM. 7,400 compounds, 56% hits. AID 463213, 2010;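 active = inhibition of yeast growth at or above a set limit in either of two repeat tests at 20 µM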;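 note: tim10-1 mutant grown at permissive 25 °C to find synthetic lethal compounds; 0% = DMSO yeast wells and 100% = medium wells without yeast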
tim10 confirm: growth inhibitors of wild-type TIM10 yeast, confirmation, counter-screen for tim10-1 synthetic lethality project, single concentration, luminescence, S. cerevisiae | shares compounds with TIM10 inh | S. cerevisiae tim10 strain growth, BacTiter-Glo luminescence, 24 h | inhibition, % at 10 µM | 4,600 compounds, 63% hits;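 active = inhibition of yeast growth at or above a set limit in either of two replicates at 10 µM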;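 note: this counterscreen used the strain with wild-type TIM10; 0% = yeast with DMSO and 100% = medium wells lacking yeast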
tim23-1 confirm: tim23-1 mutant yeast growth inhibitors, confirmation, luminescence, single concentration; shares compounds with tim23-1 inh; S. cerevisiae tim23-1 growth, BacTiter-Glo luminescence, 24 h; inhibition, % at 20 µM; 4,400 compounds, 83% hits; AID 463218, 2010;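 active = inhibition above about 39% in either of two replicate wells at 20 µM, limit read from the data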;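 note: temperature-sensitive tim23-1 mutant grown at 25 °C; 0% = DMSO wells with yeast and 100% = medium wells without yeast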
An asterisk follows results filed as active; · = not tested or not shown.

SMILES	MPTP block	tim10-1 inh	tim23-1 inh	Mdm2 MdmX PPI	TIM10 inh	tim10-1 confirm	tim10 confirm	tim23-1 confirm
COc1cccc(CN(C)C(=O)c2cc(COc3ccc(-n4cncn4)cc3)on2)c1	31	41*	51*	25	20	30*	·	34
COc1ccc(-c2cc(NC(C)=O)c3ncc(-c4ccccc4)n3c2)c(OC)c1	-1	·	·	·	·	·	·	·
Cc1cc(N)n2ncc(-c3ccc(Cl)cc3)c2n1	2	53*	71*	-2	22	41*	·	21*
COc1ccc2cc(/C=C/C(=O)c3ccco3)c(Cl)nc2c1	·	45*	52*	14	46*	38*	16	48*
COCCOC(=O)/C(=C/c1ccc(OC(=O)c2ccccc2)cc1)C(C)=O	0	73*	90*	-4	80*	65*	3	88*
COc1ccc(C(C)(O)c2nc(-c3ccccc3C)cs2)cc1 (stereo unspecified)	0	·	·	·	·	·	·	·
COc1ccccc1C(=O)O/N=C(\N)c1ccccn1	0	0	15	38	-3	·	·	·
CCCOc1ccccc1/C=C(\C#N)C(=O)Nc1cccc(C)n1	0	49*	56*	9	37	45*	·	57*
CNC(=O)C(=O)NCCN1CCN(C(=O)c2ccc([N+](=O)[O-])cc2)CC1	1	2	-3	-4	-4	·	·	·
COc1ccc(C(C)NC(=S)NCc2ccc(F)cc2)cc1OC (stereo unspecified)	1	-2	-21	-8	-3	·	·	·
NNc1nc2c(-c3ccc(F)cc3)nnn2c2ccccc12	7	46*	26	-161	74*	56*	73*	·
Cc1cccc(C)c1NC(=S)NC(=O)CCc1ccccc1	0	51*	56*	37	47*	35*	36*	42*
COc1ccc(CN(C)C(=O)[C@H]2O[C@@H](n3cnc4c(N)ncnc43)[C@H](O)[C@@H]2O)cc1OC	0	·	·	·	·	·	·	·
CCCCOc1cccc(/C=C(\C#N)C(=O)NC2CC2)c1	-1	88*	89*	25	36	83*	·	85*
O=C(N/N=C\c1ccc([N+](=O)[O-])o1)C1COc2ccccc2O1 (stereo unspecified)	4	57*	57*	19	31	49*	·	42*
CC1(C(=O)Nc2ccc3c(c2)OCO3)CCN1C(=O)CCC1CCCC1 (stereo unspecified)	0	·	·	·	·	·	·	·
CCN(CC)C(=O)C1=C(C)N(CCC2=CCCCC2)C(=O)C(CC(=O)NC2CCCC2)C1 (stereo unspecified)	-1	·	·	·	·	·	·	·
COc1ccc(NC(=O)/C(C#N)=C/c2ncc([N+](=O)[O-])n2C)c(OC)c1	0	58*	84*	24	25	66*	·	81*
CCOC(=O)c1ccc(NC(=S)NC(=O)C2CCCC2)cc1	1	48*	58*	-15	41*	36*	53*	44*
Cc1cccc(/C(N)=N/OC(=O)CCc2ccccc2)c1	1	59*	63*	5	53*	52*	46*	46*
O=C(Nc1nnc(-c2ccc(F)cc2)s1)Nc1ccccc1F	4	6	4	2	14	·	·	·
CCc1nn(CCCC(=O)NCc2ccccc2Br)c(=O)c2cc3occc3n12	1	43*	50*	27	3	-4	·	54*
CCN(Cc1ccccc1)C(c1ccccn1)c1nnnn1C1CCCCC1 (stereo unspecified)	0	42*	62*	3	61*	51*	62*	65*
C[C@H](CO)N1C[C@H](C)[C@H](CN(C)C(=O)Nc2ccc3c(c2)OCCO3)OCc2cnnn2CCCC1=O	-1	·	·	·	·	·	·	·
Cc1[nH]nc2c1C(c1ccco1)C(C#N)=C(N)O2 (stereo unspecified)	0	0	6	-2	16	·	·	·
SMILES	MPTP block	tim10-1 inh	tim23-1 inh	Mdm2 MdmX PPI	TIM10 inh	tim10-1 confirm	tim10 confirm	tim23-1 confirm
Cc1cc(C)c(S(=O)(=O)N2CCN(C(=O)c3ccc(-n4nc(C)c(Cl)c4C)cc3)CC2)c(C)c1	1	·	·	·	·	·	·	·
COc1ccc(OC)c(CN2C(=O)CCC2(C)c2nnnn2-c2c(C)cccc2C)c1 (stereo unspecified)	-1	·	·	·	·	·	·	·
N/C(Cc1ccc(Cl)cc1Cl)=N\OC(=O)c1ccccc1F	-1	63*	65*	-8	81*	14	88*	53*
COc1ccc(/C=N/Nc2nc(-c3cccc(S(=O)(=O)N4CCCC4)c3)cs2)cc1OC	-1	8	17	-4	5	·	·	·
CCN(CC)C(=O)C1=C(C)N(CCCN2CCCC2=O)C(=O)C(CC(=O)NC2CCCC2)C1 (stereo unspecified)	0	·	·	·	·	·	·	·
Cc1ccc(C(=O)/C=C/c2cc(Br)cc(Br)c2O)o1	3	53*	65*	24	38	50*	·	66*
COc1ccc(/C=C/c2nnc(NC(=O)C(C)(C)C)s2)cc1	2	41*	52*	-10	30	31*	·	46*
O/N=C(\Cn1ccnc1)c1ccccc1	0	·	·	·	·	·	·	·
CCOC(=O)C1Nc2ccccc2C2c3ccccc3CC12 (stereo unspecified)	-2	50*	59*	16	35	51*	·	60*
CN(C)S(=O)(=O)c1ccc(S(=O)(=O)Nc2ccc3c(c2)oc2ccccc23)cc1	10	-13	-17	30	-3	·	·	·
Cc1ccc(NC(=O)COC(=O)CNC(=O)c2cccs2)cc1S(=O)(=O)N1CCOCC1	-3	·	·	·	·	·	·	·
CCC(C)(C)n1nnnc1C(c1ccncc1)N1CCC(C)CC1 (stereo unspecified)	-5	17	14	-10	20	·	·	·
Cc1ccc(C(=O)Nc2scc(-c3ccccc3)c2C(=O)O)cc1	1	85*	86*	-29	82*	83*	91*	87*
CCc1nc2c(OCc3ccc4c(c3)OCO4)cccn2c1N(C=O)Cc1ccc(OC)cc1	0	·	·	·	·	·	·	·
N/C(=N\OC(=O)c1cccs1)c1ccc(Cl)cc1	0	69*	82*	7	84*	53*	84*	91*
CO/N=C/CC(=O)c1cnc(-c2ccc(Cl)cc2)s1	-1	41*	28	-19	4	24	·	·
O=C(CC(=O)c1ccccc1)CC(O)(C=Cc1ccccc1)c1ccccc1 (stereo unspecified)	4	·	·	·	·	·	·	·
CC(C)C[C@H]1CN([C@@H](Cc2ccc(O)cc2)CN2CCCC2CN2C(=S)NC[C@@H]2Cc2ccccc2)C(=S)N1CC1CCCCC1 (stereo partly specified)	1	·	·	·	·	·	·	·
O=C(NC1CC1)c1ccc(CSCc2ccc(Cl)cc2)o1	2	·	·	·	·	·	·	·
COc1ccc(-c2ccc(NC(=O)c3ccco3)cc2)nn1	0	47*	57*	7	46*	22	30	51*
Cc1ccc(/C(N)=N/OC(=O)c2cc(-c3ccccc3)nc3ccccc23)cc1	-2	70*	84*	-16	86*	64*	86*	80*
CN(C)c1ccc(-c2ccnc3c2CC(C)(C(=O)NCCc2ccccc2)O3)cc1 (stereo unspecified)	1	·	·	·	·	·	·	·
